# In PubChem BioAssay (Tox21):
# Several values for one entry are separate records, joined by “and”; a condition that tells them apart may be missing. Equal entries are not always repeated. More than one record can exist for a structure, and the calls need not agree. Activity calls are given as the source filed them. Where a call stands in place of a potency, no number is given. Unless noted, calls come from the whole dose curve; as a rule, active = well fitted curve in the direction sought with a large enough effect in the repeat runs; inconclusive = weak or mixed curves; inactive = no such curve, though single readings can be large; an effect the other way counts as inactive or inconclusive.
# How the values were obtained:
# [1] = qHTS assay to identify small molecule antagonists of the thyroid receptor (TR) signaling pathway (AID 743065); note: nearly all actives have a fitted effect of over 55% in size; note: potency is the fitted concentration of half-maximal effect
# How it was run: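 Antagonism measured as loss of luciferase signal in GH3 cells stably carrying a TRE-luciferase reporter, co-treated with compound and T3 (1 nM final) for 23.5 h at 37 C. Viability was read in the same well by CellTiter-Fluor.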
# [2] = tested on: thyroid hormone receptor (rat, GH3 cells); test: qHTS assay to identify small molecule agonists of the thyroid receptor (TR) signaling pathway (AID 743066; calls by dose curve)
# [3] = target: Estrogen receptor (Homo sapiens) (UniProt P03372); test: qHTS assay to identify small molecule antagonists of the estrogen receptor alpha (ER-alpha) signaling pathway (AID 743069; active = well fitted curve in the direction sought with a large enough effect in the signal ratio in the repeat runs, not every such curve was filed as active; inconclusive = weak or mixed curves, or effect the other way; inactive = no such curve, though single readings can be large or run the other way; the % refers to the signal ratio; note: potency is the fitted concentration of half-maximal effect)
# How it was run: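 ER-alpha-UAS-bla GripTite HEK293 line; 2% charcoal-stripped FBS overnight; plated, 4 hr 37C/5% CO2; cpd in DMSO + 17beta-estradiol, 18 hr 37C; LiveBLAzer B/G FRET substrate 2 hr RT; fluorescence intensity.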
# [4] = qHTS assay to identify small molecule antagonists of the estrogen receptor alpha (ER-alpha) signaling pathway - cell viability counter screen (AID 743074; calls by dose curve;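 note: HEK293 cells carrying ER-alpha-UAS-bla reporter stimulated with 17beta-estradiol; nearly all actives have a fitted effect of over 45% in size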; note: potency is the fitted concentration of half-maximal effect)
# [5] = target: Estrogen receptor (Homo sapiens) (UniProt P03372); test: qHTS assay to identify small molecule agonists of the estrogen receptor alpha (ER-alpha) signaling pathway (AID 743075; calls by dose curve;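 note: HEK293 GripTite cells with ER-alpha and UAS-driven beta-lactamase reporter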; note: potency is the fitted concentration of half-maximal effect)
# [6] = target: Estrogen receptor (Homo sapiens) (UniProt P03372); test: qHTS assay to identify small molecule agonists of the estrogen receptor alpha (ER-alpha) signaling pathway using the BG1 cell line (AID 743079); note: nearly all actives have a fitted effect of over 20% in size; note: potency is the fitted concentration of half-maximal effect
# [7] = qHTS assay to identify small molecule antagonists of the estrogen receptor alpha (ER-alpha) signaling pathway using the BG1 cell line (AID 743080; calls by dose curve; note: nearly all actives have a fitted effect of over 25% in size; note: potency is the fitted concentration of half-maximal effect); settings: BG1Luc4E2 ERE-luciferase antagonist mode, luminescence; activity change, negative = inhibition: at 70.3 µM (top of the series) unless noted
# How it was run: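 Antagonist mode: compounds in DMSO were pinned onto BG1-Luc-4E2 cells alongside 17beta-estradiol agonist, incubated 21.5 h, and ERE-driven luciferase measured with ONE-Glo. Cytotoxicity was multiplexed using CellTiter-Fluor fluorescence.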
# [8] = qHTS assay to identify small molecule antagonists of the estrogen receptor alpha (ER-alpha) signaling pathway using the BG1 cell line - cell viability counter screen (AID 743081);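 note: compound given together with 17beta-estradiol as the ER stimulus; nearly all actives have a fitted effect of over 45% in size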
# [9] = target: Aromatase (Homo sapiens) (UniProt P11511); test: qHTS assay to identify aromatase inhibitors (AID 743083); note: nearly all actives have a fitted effect of over 55% in size
# [10] = qHTS assay to identify aromatase inhibitors - cell viability counter screen (AID 743084);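 note: cells stimulated with testosterone during compound exposure; nearly all actives have a fitted effect of over 55% in size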
# [11] = target: Aryl hydrocarbon receptor (Homo sapiens) (UniProt P35869); test: qHTS assay to identify small molecule that activate the aryl hydrocarbon receptor (AhR) signaling pathway (AID 743085); note: nearly all actives have a fitted effect of over 15% in size; note: potency is the fitted concentration of half-maximal effect;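 for activation: HG2L7.5c1 human HepG2 liver cells with stably integrated DRE-driven firefly reporter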
# How it was run: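 Luminescence (ONE-Glo) from a dioxin-responsive-element luciferase reporter in HG2L7.5c1 HepG2 cells after 24 hr compound exposure at 37C; viability measured by CellTiter-Fluor fluorescence beforehand.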
# [12] = qHTS assay to identify small molecule that activate the aryl hydrocarbon receptor (AhR) signaling pathway - cell viability counter screen (AID 743086);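 note: HepG2 liver cells carrying the AhR DRE luciferase reporter; nearly all actives have a fitted effect of over 45% in size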
# How it was run: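 Cytotoxicity counter screen: CellTiter-Fluor signal (30 min, 37 C) in 4000 HepG2 cells/well carrying the DRE-luciferase reporter, following 24 h compound exposure at 37 C.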
# [13] = qHTS assay to identify small molecule antagonists of the peroxisome proliferator-activated receptor gamma (PPARg) signaling pathway - cell viability counter screen (AID 743194); settings: Potency: co-treated with 50 nM rosiglitazone unless noted; note: nearly all actives have a fitted effect of over 55% in size
# How it was run: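 Viability was measured as CellTiter-Glo luminescence in GeneBLAzer PPARg UAS-bla HEK293H cells. These cells had been exposed 17 h at 37 C to compounds together with rosiglitazone at 50 nM final, with the beta-lactamase readout taken in the same wells.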
# [14] = qHTS assay for small molecule agonists of the antioxidant response element (ARE) signaling pathway (AID 743202; active = well fitted activation curve with a large enough effect in the signal ratio in the repeat runs, not every such curve was filed as active; inconclusive = weak or mixed curves, or effect the other way; inactive = no such curve, though single readings can be large or run the other way; the % refers to the signal ratio; note: potency is the fitted concentration of half-maximal effect)
# How it was run: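 Quantitative high-throughput format in HepG2 cells bearing an integrated ARE-beta-lactamase reporter. Compound exposure lasted 16 h at 37 C, and fluorescence was read 2 h after adding LiveBLAzer B/G substrate at room temperature.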
# [15] = qHTS assay for small molecule agonists of the antioxidant response element (ARE) signaling pathway - cell viability counter screen (AID 743203; calls by dose curve; note: nearly all actives have a fitted effect of over 55% in size)
# How it was run: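 HepG2 cells carrying ARE-driven beta-lactamase; 2,000 cells/well; 5 hrs plating; compound pinned from DMSO; 16 hrs 37C/5% CO2; CellTiter-Glo added; 30 min RT; luminescence.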
# [16] = qHTS assay for small molecule activators of the heat shock response signaling pathway - cell viability counter screen (AID 743209); note: nearly all actives have a fitted effect of over 50% in size
# How it was run: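 Luminescence from CellTiter-Glo, added after the beta-lactamase FRET read, gave the viability signal. Cells were HSE-bla HeLa treated with DMSO-dissolved compounds for 5 h at 37 C following overnight plating.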
# [17] = qHTS assay for small molecule activators of the heat shock response signaling pathway (AID 743210; active = well fitted activation curve with a large enough effect in the signal ratio in the repeat runs, with a control signal flat, not every such curve was filed as active; inconclusive = weak or mixed curves; the % refers to the signal ratio;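 note: HeLa cells with beta-lactamase reporter driven by heat shock elements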)
# How it was run: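 HeLa HSE-bla cells, overnight plating; cpd in DMSO 5 h, 37 C; LiveBLAzer B/G FRET substrate 2.5 h RT; fluorescence intensity read.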
# [18] = qHTS assay to identify small molecule agonists of the peroxisome proliferator-activated receptor delta (PPARd) signaling pathway - cell viability counter screen (AID 743211); note: nearly all actives have a fitted effect of over 55% in size
# How it was run: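 Viability was measured as CellTiter-Glo luminescence (30 min, room temperature) in the same wells as the beta-lactamase readout. GeneBLAzer PPARd UAS-bla HEK293H cells received compound after 5 h plating and were incubated 17 h at 37 C.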
# [19] = target: Peroxisome proliferator-activated receptor gamma (Homo sapiens) (UniProt P37231); test: qHTS assay to identify small molecule antagonists of the peroxisome proliferator-activated receptor gamma (PPARg) signaling pathway (AID 743191; calls by dose curve; note: nearly all actives have a fitted effect of over 30% in size; note: potency is the fitted concentration of half-maximal effect)
# How it was run: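 Beta-lactamase reporter under UAS control in HEK293H PPARg-bla cells; compound treatment 17 h at 37C. Read-out: fluorescence intensity after 1 h room-temperature incubation with LiveBLAzer B/G FRET substrate.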
# [20] = target: Peroxisome proliferator-activated receptor delta (Homo sapiens) (UniProt Q03181); test: qHTS assay to identify small molecule agonists of the peroxisome proliferator-activated receptor delta (PPARd) signaling pathway (AID 743212; calls by dose curve)
# How it was run: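 HEK293H PPARd-bla cells; 5 h preincubation 37 C/5% CO2; compound (DMSO) 37 C; LiveBLAzer B/G FRET substrate 2 h RT; fluorescence intensity.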
# Peroxisome proliferator-activated receptor gamma (Homo sapiens), sequence (P37231 whole entry, looked up): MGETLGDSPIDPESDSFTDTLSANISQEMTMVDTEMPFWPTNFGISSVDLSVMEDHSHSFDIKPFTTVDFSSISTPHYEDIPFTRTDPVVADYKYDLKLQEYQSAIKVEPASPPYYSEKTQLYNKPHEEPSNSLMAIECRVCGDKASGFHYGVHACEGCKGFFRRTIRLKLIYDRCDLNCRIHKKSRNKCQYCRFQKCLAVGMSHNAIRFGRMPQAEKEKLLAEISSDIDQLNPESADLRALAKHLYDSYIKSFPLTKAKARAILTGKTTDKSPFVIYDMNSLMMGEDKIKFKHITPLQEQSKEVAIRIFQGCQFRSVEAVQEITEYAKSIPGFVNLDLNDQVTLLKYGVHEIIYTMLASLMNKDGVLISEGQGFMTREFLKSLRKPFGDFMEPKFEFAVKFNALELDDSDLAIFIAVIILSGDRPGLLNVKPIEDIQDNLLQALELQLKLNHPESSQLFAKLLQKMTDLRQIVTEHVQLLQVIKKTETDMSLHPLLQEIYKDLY
# Aromatase (Homo sapiens), sequence (P11511 whole entry, looked up): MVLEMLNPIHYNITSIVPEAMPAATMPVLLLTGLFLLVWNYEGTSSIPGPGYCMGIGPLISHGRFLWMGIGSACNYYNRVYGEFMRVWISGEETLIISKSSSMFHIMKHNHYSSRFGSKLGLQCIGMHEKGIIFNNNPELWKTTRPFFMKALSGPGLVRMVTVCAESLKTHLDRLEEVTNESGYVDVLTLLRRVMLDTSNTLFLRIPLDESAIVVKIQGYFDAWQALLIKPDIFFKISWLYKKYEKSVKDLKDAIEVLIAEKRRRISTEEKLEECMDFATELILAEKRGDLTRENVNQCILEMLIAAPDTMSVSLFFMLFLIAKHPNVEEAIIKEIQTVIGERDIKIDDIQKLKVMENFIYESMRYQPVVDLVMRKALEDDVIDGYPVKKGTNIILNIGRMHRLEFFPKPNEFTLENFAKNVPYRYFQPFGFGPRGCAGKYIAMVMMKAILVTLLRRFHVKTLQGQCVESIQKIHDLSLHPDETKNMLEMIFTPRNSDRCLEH
# Estrogen receptor (Homo sapiens), sequence (P03372 whole entry, looked up): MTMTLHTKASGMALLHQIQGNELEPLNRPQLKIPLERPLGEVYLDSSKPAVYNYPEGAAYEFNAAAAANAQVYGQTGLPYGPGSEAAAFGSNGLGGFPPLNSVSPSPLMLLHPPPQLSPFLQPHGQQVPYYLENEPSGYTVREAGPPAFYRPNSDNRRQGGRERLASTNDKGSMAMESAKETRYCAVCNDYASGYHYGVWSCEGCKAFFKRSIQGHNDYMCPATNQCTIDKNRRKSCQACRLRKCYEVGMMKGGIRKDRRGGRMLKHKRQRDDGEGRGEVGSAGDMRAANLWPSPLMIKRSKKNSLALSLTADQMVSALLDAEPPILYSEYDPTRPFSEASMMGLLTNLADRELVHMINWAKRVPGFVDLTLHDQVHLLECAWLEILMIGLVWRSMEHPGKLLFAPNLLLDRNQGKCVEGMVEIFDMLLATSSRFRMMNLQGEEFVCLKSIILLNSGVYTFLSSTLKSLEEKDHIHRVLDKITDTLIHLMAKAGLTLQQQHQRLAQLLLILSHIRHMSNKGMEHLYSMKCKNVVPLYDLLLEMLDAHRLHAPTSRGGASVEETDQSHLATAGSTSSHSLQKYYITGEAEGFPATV
# Peroxisome proliferator-activated receptor delta (Homo sapiens), sequence (Q03181 whole entry, looked up): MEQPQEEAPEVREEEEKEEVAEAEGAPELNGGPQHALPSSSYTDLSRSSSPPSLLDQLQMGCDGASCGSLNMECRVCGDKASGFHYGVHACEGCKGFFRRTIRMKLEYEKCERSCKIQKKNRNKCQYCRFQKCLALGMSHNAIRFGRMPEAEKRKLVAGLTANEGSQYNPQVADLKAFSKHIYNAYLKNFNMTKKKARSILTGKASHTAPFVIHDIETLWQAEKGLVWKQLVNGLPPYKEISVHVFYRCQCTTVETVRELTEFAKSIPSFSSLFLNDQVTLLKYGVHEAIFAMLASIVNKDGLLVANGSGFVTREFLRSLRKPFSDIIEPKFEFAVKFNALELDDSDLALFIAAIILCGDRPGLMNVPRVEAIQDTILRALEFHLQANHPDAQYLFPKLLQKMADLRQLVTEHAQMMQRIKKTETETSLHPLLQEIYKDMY
# Aryl hydrocarbon receptor (Homo sapiens), sequence (P35869 whole entry, looked up): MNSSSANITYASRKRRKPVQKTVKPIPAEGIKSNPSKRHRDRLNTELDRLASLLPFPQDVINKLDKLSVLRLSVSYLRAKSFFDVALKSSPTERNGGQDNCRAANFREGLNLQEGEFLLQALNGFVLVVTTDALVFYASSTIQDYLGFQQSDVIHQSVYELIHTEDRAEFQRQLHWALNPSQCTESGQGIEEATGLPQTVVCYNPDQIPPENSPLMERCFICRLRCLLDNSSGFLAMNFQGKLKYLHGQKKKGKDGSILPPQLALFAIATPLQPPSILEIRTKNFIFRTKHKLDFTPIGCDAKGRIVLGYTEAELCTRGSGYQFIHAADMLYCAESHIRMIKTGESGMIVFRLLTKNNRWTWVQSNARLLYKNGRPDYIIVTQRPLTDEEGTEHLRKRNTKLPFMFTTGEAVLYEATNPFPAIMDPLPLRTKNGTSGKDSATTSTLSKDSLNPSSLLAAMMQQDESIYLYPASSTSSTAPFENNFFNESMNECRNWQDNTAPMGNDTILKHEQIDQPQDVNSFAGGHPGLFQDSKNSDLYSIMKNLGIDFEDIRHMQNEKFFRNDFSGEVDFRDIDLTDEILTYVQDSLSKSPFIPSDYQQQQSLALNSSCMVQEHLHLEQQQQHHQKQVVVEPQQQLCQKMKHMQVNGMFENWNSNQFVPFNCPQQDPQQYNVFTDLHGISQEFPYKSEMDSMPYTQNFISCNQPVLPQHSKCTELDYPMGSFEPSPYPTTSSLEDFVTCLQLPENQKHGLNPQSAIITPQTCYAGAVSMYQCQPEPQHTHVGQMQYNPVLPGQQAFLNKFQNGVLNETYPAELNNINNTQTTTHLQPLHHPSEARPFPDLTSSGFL
SMILES,Potency [1],Potency [2],Potency [3],Potency [4],Potency [5],Potency [6],Potency [7],Potency [8],Potency [9],Potency [10],Potency [11],Potency [12],Potency [13],Potency [14],Potency [15],Potency [16],outcome [17],Potency [18],Potency [19],outcome [20]
O=C(O)c1nc(Cl)ccc1Cl,inactive,inactive,inactive,inactive,inactive,inactive,inactive,inactive,inactive,inactive,22.4 µM (active) and inactive,inactive,inactive,inactive,inactive,inactive,inactive,inactive,–,–
OCCOc1ccccc1,inactive,inactive,inactive,inactive,inactive,inactive,inactive,inactive,inactive,inactive,inactive,inactive,inactive,inactive,inactive,inactive,inactive,inactive,inactive,inactive
CCOP(=S)(OCC)Oc1ccc2c(C)c(Cl)c(=O)oc2c1,inactive,inactive,–,inactive,–,–,–,inactive,inactive,inactive,596 nM (active) and 98 nM (active),inactive,inactive,inactive,inactive,inactive,inactive,inactive,–,inactive
CCCC[N+]1(C)CCCCC1,inactive,inactive,–,inactive,–,–,–,inactive,inactive,inactive,inactive,inactive,inactive,inactive,inactive,inactive,–,inactive,–,–
O=C(O)CC(O)(CC(=O)O)C(=O)O,inactive,inactive,–,inactive,–,–,–,inactive,inactive,inactive,inactive,inactive,inactive,inactive,inactive,inactive,inactive,inactive,inactive,inactive
Cc1cc(-c2ccc(N)c(C)c2)ccc1N,inactive,inactive,inactive,inactive,19.2 nM [inconclusive] (active) and 48.8 µM [inconclusive] (active) and 61.7 µM [inconclusive] (active),inactive,–,inactive,inactive,inactive,–,inactive,inactive,8.73 µM (active),inactive,inactive,inactive,inactive,inactive,–
CCCCn1cc[n+](C)c1C,inactive,inactive,–,inactive,–,–,–,inactive,inactive,inactive,inactive,inactive,inactive,60.8 µM (active) and 54.7 µM (active) and 61.6 µM (active),inactive,inactive,inactive,inactive,–,–
CCCCn1cc[n+](C)c1,inactive,inactive,–,inactive,–,–,–,inactive,inactive,inactive,inactive,inactive,inactive,inactive,inactive,inactive,–,inactive,–,–
Nc1ccc(-c2ccc(N)c(Cl)c2)cc1Cl,27.4 µM (active) and 10.1 µM (active) and 17.2 µM (active),inactive,27.7 µM [inhibitor] (active),inactive and 17.4 µM (active),24.7 µM [inconclusive] (active) and 20.4 µM [inconclusive] (active) and 54.9 µM [inconclusive] (active),9.04 µM (active) and 6.86 µM (active),64 µM (active),inactive,–,inactive,7.74 µM (active) and 6.4 µM (active) and 19.3 µM (active),inactive,inactive,1.38 µM (active) and 2.02 µM (active) and 1.72 µM (active),inactive,inactive,–,inactive,inactive and 49 µM (active),–
Cc1cc(Cl)ccc1N,inactive,inactive,–,inactive,–,–,–,inactive,inactive,inactive,31.3 µM (active) and 33.6 µM (active),inactive,inactive,inactive,inactive,inactive,inactive,inactive,inactive,inactive
CCNc1nc(Cl)nc(NCC)n1,inactive,inactive,inactive,inactive,inactive,inactive,inactive,inactive,inactive,inactive,inactive,inactive,inactive,inactive,inactive,inactive,inactive,inactive,inactive,–
CCCC[n+]1ccccc1,inactive,inactive,–,inactive,–,–,–,inactive,inactive,inactive,inactive,inactive,inactive,inactive,inactive,inactive,–,inactive,–,–
